Test in all cases: NCI-60 one-dose screen, 48 h (100 = growth as untreated, 0 = no growth, -100 = all killed)
Assay [1] concerns T-47D breast. The note with it: 10 µM unless noted.
Assay [2] has as its system BT-549 breast. The settings on record: 10 µM unless noted.
Assay [3] concerns MDA-MB-435 melanoma. The note with it: 10 µM unless noted.
For assay [4], the system named is SW-620 colon. The note with it: 10 µM unless noted.
Assay [5] deals with MCF7 breast. The note with it: 10 µM unless noted.
The subject of assay [6] is HCT-116 colon. The settings on record: 10 µM unless noted.
Assay [7] relates to HCC-2998 colon. The note with it: 10 µM.
Assay [8] concerns KM12 colon. The settings on record: 10 µM unless noted.

This passage reports growth results from PubChem BioAssay (NCI).

Compounds without any hit were thinned out: in the full panel of roughly 83,000, 20% have a hit.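 A percent growth of 40 corresponds to 60% growth inhibition; 0 means no net growth; -100 means all cells died. Active threshold: below 10.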 Values without a mark were called inactive. Calls of active or inactive are those of the source.

As for `COc1cc(NCCN(CC(C)C)CC(C)C)c2ncc(C)cc2c1`, the growth was 20.3% in assay [1]; 88.7% in assay [2]; -76.4% (active) in assay [3]; 68.1% in assay [4]; 2.66% (active) in assay [5]; 31.8% in assay [6]. The figures for the growth in assay [7] and in assay [8] were 85.6% and 68.6%, respectively.
For the compound `NC(=O)c1n[nH]n2c1nc(=O)c1c3c(sc12)CCCC3`, the growth in assay [1] is 96.2%; in assay [2] it was 98.3%; in assay [3] it was 117%; in assay [4] it was 100%; in assay [5], 92.3%; in assay [6] it was 104%. In addition, the growth in assay [7] and in assay [8] was 104% throughout.
In the case of `O=C(NO)c1ccc(Cn2c(=O)n(-c3ccccc3F)c(=O)c3ccccc32)cc1`, the growth in assay [1] was 8.62% (active); in assay [2], 21.3%; in assay [3], -78.7% (active); in assay [4] it was 0.226% (active); in assay [5], 20.8%; in assay [6] it was -3.7% (active). In addition, the growth was -32.9% (active) in assay [7] and -40.7% (active) in assay [8].
Consider `O=C(NOCCO)c1cc(CN2OCCCC2=O)c(F)c(F)c1Nc1ccc(I)cc1F`, for which the growth in assay [1] is 67.6%; in assay [2] it was 80.5%; in assay [3], 36.9%; in assay [4], 24.1%; in assay [5] it was 88.7%; in assay [6] it was 13.9%. For the same compound, the growth in assay [7] was -18.6% (active); in assay [8] it was 26.6%.
For the compound `O=C(Cn1c(=O)ccn(CCCCCCCCOc2ccc(Br)cc2)c1=O)Nc1ccc(Oc2ccc(Cl)cc2)cc1`, the growth was 37.8% in assay [1]; 54.1% in assay [2]; 65.6% in assay [3]; 73% in assay [4]; 41.3% in assay [5]; 46.5% in assay [6]. Moreover, the growth in assay [7] is 75.5%; in assay [8] it was 61.7%.
Turning to `CNC(=O)c1cnc(C)nc1-c1cc(C(C)(C)C)c(O)c(C(C)(C)C)c1`, the growth is 99.3% in assay [1]; 101% in assay [2]; 98.5% in assay [3]; 112% in assay [4]; 93.4% in assay [5]; 96.3% in assay [6]. Moreover, the growth in assay [7] is 127%; in assay [8], 96.4%.
On to `Cc1oc2c(C(=O)N/N=C\c3ccc(O)cc3O)c[nH]c2c1C`, for which the growth in assay [1] was 25.7%; in assay [2], -8.94% (active); in assay [3] it was 42.8%; in assay [4], 39.3%; in assay [5], 8.09% (active); in assay [6] it was 10.8%. The growth was 9.7% (active) in assay [7] and 28.9% in assay [8].
For the compound `CCOc1cc2ncc(C#N)c(Nc3ccc(F)c(Cl)c3)c2cc1NC(=O)/C=C/CN(C)C`, the growth is -41.1% (active) in assay [1]; -35.8% (active) in assay [2]; -87.2% (active) in assay [3]; -53.8% (active) in assay [4]; -41.7% (active) in assay [5]; -79.7% (active) in assay [6]. The growth in assay [7] was -49.2% (active); in assay [8], -83.8% (active).
As to `O=C(Nc1cccc(Cl)c1)Nc1ncc(CCNc2ncnc3ccsc23)s1`, the growth in assay [1] was -16.9% (active); in assay [2], 0.164% (active); in assay [3], 12.5%; in assay [4], 62.6%; in assay [5] it was 11.8%; in assay [6], 17.9%. Further, the growth was 80.1% in assay [7] and 11.4% in assay [8].
Turning to `O=C1C=CC2(NN=C(c3ccccc3)N2c2ccc(Cl)cc2)c2cccc(O)c21` (stereo not given), the growth in assay [1] is 87.2%; in assay [2], 33.5%; in assay [3] it was -91.5% (active); in assay [4], 52.5%; in assay [5], 45.4%; in assay [6] it was 26.1%. The growth is 64.4% in assay [7] and 58.6% in assay [8].
With `COc1cc2c(Oc3ccc4[nH]c(C)cc4c3F)ncnc2cc1OCCCN1CCCC1`, the growth in assay [1] is 82.5%; in assay [2], 85.5%; in assay [3] it was 99.6%; in assay [4], 102%; in assay [5], 89.8%; in assay [6] it was 89.3%. The growth was 102% in assay [7] and 96.7% in assay [8].
On to `COc1cc(Nc2ncc(F)c(Nc3ccc4c(n3)N(COP(=O)(O)O)C(=O)C(C)(C)O4)n2)cc(OC)c1OC`, for which the growth in assay [1] was 14.4%; in assay [2] it was 1.78% (active); in assay [3] it was 26.5%; in assay [4], 38.2%; in assay [5], 25.7%; in assay [6], 22.1%. Moreover, the figures for the growth in assay [7] and in assay [8] were 66.8% and 11.7%, respectively.
On to `CC(C)[C@@H](C)/C=C/[C@@H](C)[C@H]1CCC2=C3C=CC4=CC(=O)CC[C@]4(C)[C@H]3CC[C@@]21C`, for which the growth in assay [1] is 91.3%; in assay [2], 102%; in assay [3] it was 103%; in assay [4] it was 109%; in assay [5], 93.6%; in assay [6], 93%. Also, the growth in assay [7] is 112%; in assay [8], 104%.
For the compound `COC(=O)c1ccc2c(C(=Nc3ccc(N(C)C(=O)CN4CCN(C)CC4)cc3)c3ccccc3)c(O)[nH]c2c1`, the growth in assay [1] was 47.4%; in assay [2], 55.8%; in assay [3], 72.6%; in assay [4], 67.4%; in assay [5], 33.5%; in assay [6], 20.2%. In addition, the growth in assay [7] was 84.3%; in assay [8] it was 8.95% (active).
`C/C(=C(/c1ccc(Cl)cc1)c1ccc(OCCN2CCCCC2)cc1)c1ccccc1`: the growth was 46.7% in assay [1]; 81.3% in assay [2]; 90.9% in assay [3]; 60.1% in assay [4]; 43.6% in assay [5]; 54.2% in assay [6]. Besides, the growth in assay [7] was 98%; in assay [8] it was 29.9%.
